The values below come from PubChem BioAssay (NCI).

Where “and” joins values, the source holds several entries; their conditions need not be identical. Equal entries are not always repeated. Compounds without any hit were thinned out: in the full panel of roughly 83,000, 20% have a hit.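 Step 1: grow cells in 96-well plates. Step 2: add test compound at a single concentration. Step 3: incubate 48 h. Step 4: record percent growth.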 Calls of active or inactive are those of the source. How the source made its calls: active means growth percent below 10; inactive means the rest.

The subject of the test is HL-60(TB) leukemia. The test can be described thus: NCI-60 one-dose screen, 48 h (100 = growth as untreated, 0 = no growth, -100 = all killed). Conditions: 10 µM unless noted.
In the case of `COc1ccc(/C=C2/SC(=Nc3c(C)nn(-c4ccccc4)c3N)NC2=O)cc1`, the growth is 16.6% (inactive).

As to `COc1cc2nc(-c3ccc(C(F)(F)F)cc3)cc(OCCN3CCCC3)c2cc1OC`, the growth is 66.8% (inactive). Consider `Cc1ccc(S(=O)(=O)Nc2ccc(Cl)cc2)cc1`, for which the growth was 119% (inactive). Turning to `O=C1NCCC12CCN(c1c(Cl)cncc1-c1ccc(O)cc1)CC2`, the growth is 102% (inactive). `Nc1ccc2c(c1)Cc1cc(N)c(Br)cc1-2`: the growth is 86.4% (inactive). As for `S=C(NCc1ccc2c(c1)OCO2)N1CCN(c2ncnc3c2oc2ccccc23)CC1`, the growth is 19.7% (inactive). Regarding `Cc1nc(N)sc1Sc1nc2ccc(Cl)cc2c(=O)n1-c1ccc(Oc2ccccc2)cc1`, the growth is 59.4% (inactive). As for `Cn1c2ccccc2c2nnc(NCCCCO)nc21`, the figure is 139% (inactive); as for `CN(C)CCN1CCN(c2ncccc2C2Nc3ccccc3-n3cccc32)CC1` (stereo not given), 98.7% (inactive). Regarding `Nc1c(C(=O)c2ccc(Br)cc2)sc2nc3c(cc12)CCCC3`, the growth is 94.7% (inactive).

`COc1ccc(C2C3=C(COC3=O)N(CCO)c3cc4c(cc32)CCC4)cc1` (stereo not given): the growth was 4.72% (active). As for `CC(C)(C)NC(=O)C(OC(=O)C1CCc2cc(F)ccc2O1)c1ccccc1Cl` (stereo not given), the figure is 103% (inactive); as for `CCN(CC)CCC(=O)c1cccc2ccccc12`, 102% (inactive).

In the case of `Cc1c(-c2nc3ccc(F)cc3c(=O)[nH]2)c2ccccc2n1C`, the growth is 4.98% (active).

For the compound `CCOc1ccccc1/C=N\N=C(\N)N/N=C/c1ccccc1OCC`, the growth was -7.32% (active). On to `Nc1ccccc1SC(CC(=O)c1ccccc1)c1ccc([N+](=O)[O-])cc1` (stereo not given), for which the growth is 95.8% (inactive) and 74.9% (inactive). Turning to `CCC(=O)Oc1ccc(/C(=C(/C)Cc2cccc(OC)c2)c2ccc(OCCN(C)C)cc2)cc1`, the growth is 91.3% (inactive).

Take `Nc1nc2ccccc2c2c1S(=O)(=O)c1ccc(Cl)cc1C2=O`: the growth is -24.2% (active). For `CC(O)(CC(=O)CC(=O)c1ccccc1)c1ccccc1` (stereo not given), the growth was 101% (inactive) and 90.1% (inactive). With `COc1ccccc1CNC(=O)C1c2ccccc2C(=O)N(CC(C)C)C1c1cccs1` (stereo not given), the growth is 67.9% (inactive). As to `CCOC(=O)NC(N)=O`, the growth was 92.4% (inactive). Consider `CCN(CC)Cc1cc2[nH]c3c4ccc(Cl)cc4ncc3c2cc1OC`, for which the growth was -72.1% (active) and 94.6% (inactive). As for `COc1cc(C2CC(C3C(=O)N(C)C(=O)N(C)C3=O)=NN2c2cc(Cl)cc(Cl)c2)cc(OC)c1OC` (stereo not given), the growth is 98.6% (inactive). In the case of `COc1cccc(NC(=O)[C@H](C(C)C)n2c(=O)[nH]c3ccccc3c2=O)c1` it was 86.2% (inactive); in that of `CC(=O)Nc1ccc(C(=O)/C=C/c2ccc(N(C)C)cc2)cc1`, 104% (inactive).

For the compound `CN(CCC(=O)/C(=C\c1ccccc1)c1ccc(Cl)cc1)Cc1ccccc1`, the growth was 41% (inactive). Regarding `COc1ccc(-n2ncn(CCCCCCn3cnn(-c4ccc(OC)cc4)c3=O)c2=O)cc1`, the growth was 86.7% (inactive). Turning to `CCc1cnn2c(NCc3ccc[n+]([O-])c3)cc(N3CCCC[C@H]3CCO)nc12`, the growth was -43.2% (active). Turning to `COc1cc(-c2nc3occn3c2-c2ccnc(NCCNS(=O)(=O)c3ccc(Cl)cc3)n2)ccc1F`, the growth is 100% (inactive).

As to `C#CCN(C)Cc1ccccc1`, the growth is 101% (inactive) and 96.4% (inactive). On to `NC1=NC(SCc2ccccc2CCl)c2ncn(Cc3ccccc3CCl)c2N1` (stereo not given), for which the growth is -25.5% (active). In the case of `CCCCCCCCn1ccc2cc(NC(=O)Cn3cc(CN4CCCCC4)nn3)ccc21`, the growth is -18.7% (active). Consider `C[C@@H](NC(=O)[C@@H](CC(=O)N1CCC(N2CCCCC2)CC1)N1C(=O)[C@@H](N2C(=O)OC[C@@H]2c2ccccc2)[C@H]1/C=C/c1cccc(Cl)c1)c1ccccc1`, for which the growth is 66.3% (inactive).

Regarding `COc1ccc(-c2nc3sc(-c4ccc(OC)cc4)c(-c4ccc(OC)cc4)n3c2/C=C/c2ccc(C(C)C)cc2)cc1`, the growth is 97% (inactive). As for `CC(=O)OCC1OC(OC(C)=O)C(OC(C)=O)C(OC(C)=O)C1OC(C)=O` (stereo not given), the figure is 120% (inactive) and 101% (inactive); as for `O=C(COc1ccc(-c2nc3ccccc3[nH]2)cc1)N=Nc1c(O)[nH]c2ccc(Cl)cc12`, 39.9% (inactive).

As for `CCCCCCN(CCCCCC)c1ccc(/C=C2/SC(=O)N(c3nc(N4CCCC4)nc(N4CCCC4)n3)C2=O)c(C)c1`, the growth is 20.2% (inactive). In the case of `Cc1ccc(N(CC2=NCCN2)c2cccc(O)c2)cc1` it was 105% (inactive); in that of `O=C(NCc1cn(Cc2cccc(Oc3ccccc3)c2)nn1)c1cccnc1Nc1ccccc1`, 32% (inactive); in that of `COc1cnc2c(c1)C(=O)c1c-2n(CCCNC(C)C)c(=O)c2cc(Cl)ccc12`, -69.1% (active).
